From PubChem BioAssay AID1159580 (chemical genetic matrix, 2015)
Several values for one entry are separate records, joined by “and”; a condition that tells them apart may be missing. Equal entries are not always repeated. Hit rate of the full screen: of about 5,500 compounds, about 2,000 (36%) were called active. Inconclusive results (about 18%) are left out. Rule as the data show it: active = normalized growth mostly below about 0.91 (no sharp cut-off); inconclusive = no clear call, values can overlap the other calls; inactive = mostly above about 0.92. Some of the results follow.

Assay: chemical genetic growth profiling, strain panel (AID 1159580);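 also: tested at 20 µM; growth read once vehicle control cultures reached saturation at 30 °C; 1 = growth at the plate median or of vehicle wells; lower values mean less growth of the strain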
Details: growth OD

Measured: normalized growth

CCN(CC)CCOC(=O)c1ccc(N)cc1
inactive: S. cerevisiae deletion strains, locus YJR075W, strain HOC1, hits give low values 1.07 | S. cerevisiae deletion strains, locus YKL009W, strain mrt4, hits give low values 0.978 | S. cerevisiae deletion strains, locus YKL068W, hits give low values 0.987 | S. cerevisiae deletion strains, locus YKL085W, strain MDH1 (second series), hits give low values 0.981 | S. cerevisiae deletion strains, locus YKL085W, strain MDH1, hits give low values 0.981 | S. cerevisiae deletion strains, locus YKL160W, strain elf1, hits give low values 1.01 | S. cerevisiae deletion strains, locus YKL190W, strain CNB1, hits give low values 1.01 | S. cerevisiae deletion strains, locus YKR001C, strain vps1, hits give low values 0.986 | S. cerevisiae deletion strains, locus YKR026C, strain gcn3, hits give low values 0.99 | S. cerevisiae deletion strains, locus YKR091W, strain srl3, hits give low values 0.988 | S. cerevisiae deletion strains, locus YLL001W, strain dnm1, hits give low values 1.02 | S. cerevisiae deletion strains, locus YLL026W, hits give low values 1 | S. cerevisiae deletion strains, locus YLL041C, strain sdh2, hits give low values 0.987 | S. cerevisiae deletion strains, locus YLR027C, strain aat2, hits give low values 0.994 | S. cerevisiae deletion strains, locus YLR039C, strain RIC1, hits give low values 1.03 | S. cerevisiae deletion strains, locus YLR058C, strain SHM2, hits give low values 1.01 | S. cerevisiae deletion strains, locus YLR102C, strain apc9, hits give low values 0.986 | S. cerevisiae deletion strains, locus YLR113W, strain HOG1, hits give low values 1.02 | S. cerevisiae deletion strains, locus YLR221C, strain rsa3, hits give low values 0.958 | S. cerevisiae deletion strains, locus YLR258W, strain gsy2, hits give low values 0.975 | S. cerevisiae deletion strains, locus YLR262C, strain YPT6 (second series), hits give low values 0.991 | S. cerevisiae deletion strains, locus YLR262C, strain YPT6, hits give low values 1.04 | S. cerevisiae deletion strains, locus YLR268W, strain sec22, hits give low values 0.959 | S. cerevisiae deletion strains, locus YLR320W, strain mms22, hits give low values 0.969 | S. cerevisiae deletion strains, locus YLR330W, strain CHS5, hits give low values 1.01 | S. cerevisiae deletion strains, locus YLR342W, strain FKS1 (second series), hits give low values 1 | S. cerevisiae deletion strains, locus YLR342W, strain FKS1, hits give low values 1.02 | S. cerevisiae deletion strains, locus YLR357W, strain rsc2, hits give low values 0.955 | S. cerevisiae deletion strains, locus YLR370C, strain arc18, hits give low values 1.01 | S. cerevisiae deletion strains, locus YLR371W, strain rom2, hits give low values 0.992 | S. cerevisiae deletion strains, locus YLR384C, strain iki3, hits give low values 0.991 | S. cerevisiae deletion strains, locus YLR418C, strain cdc73, hits give low values 0.975 | S. cerevisiae deletion strains, locus YML016C, strain PPZ1, hits give low values 1.01 | S. cerevisiae deletion strains, locus YML032C, strain rad52, hits give low values 0.99 | S. cerevisiae deletion strains, locus YML120C, strain ndi1, hits give low values 0.989 | S. cerevisiae deletion strains, locus YML124C, strain tub3, hits give low values 0.995 | S. cerevisiae deletion strains, locus YMR058W, strain fet3, hits give low values 0.983 | S. cerevisiae deletion strains, locus YMR078C, strain ctf18, hits give low values 0.992 | S. cerevisiae deletion strains, locus YMR125W, strain sto1, hits give low values 0.962 | S. cerevisiae deletion strains, locus YMR129W, hits give low values 0.982 | S. cerevisiae deletion strains, locus YMR205C, strain PFK2, hits give low values 1 | S. cerevisiae deletion strains, locus YMR223W, strain ubp8, hits give low values 0.997 | S. cerevisiae deletion strains, locus YMR231W, strain pep5, hits give low values 0.997 | S. cerevisiae deletion strains, locus YMR263W, strain SAP30, hits give low values 1.01 and 0.982 | S. cerevisiae deletion strains, locus YMR307W, strain GAS1, hits give low values 0.975 and 0.992 | S. cerevisiae deletion strains, locus YNL067W, strain RPL9B, hits give low values 1.01 | S. cerevisiae deletion strains, locus YNL071W, strain lat1, hits give low values 0.966 | S. cerevisiae deletion strains, locus YNL128W, strain TEP1, hits give low values 1.01 | S. cerevisiae deletion strains, locus YNL153C, strain GIM3, hits give low values 1.01 and 0.998 | S. cerevisiae deletion strains, locus YNL175C, strain NOP13, hits give low values 0.991 | S. cerevisiae deletion strains, locus YNL183C, strain NPR1, hits give low values 1 | S. cerevisiae deletion strains, locus YNL197C, strain WHI3, hits give low values 0.986 | S. cerevisiae deletion strains, locus YNL209W, strain ssb2, hits give low values 0.975 | S. cerevisiae deletion strains, locus YNL224C, strain SQS1, hits give low values 0.998 | S. cerevisiae deletion strains, locus YNL233W, strain BNI4, hits give low values 1.01 | S. cerevisiae deletion strains, locus YNL248C, strain rpa49, hits give low values 0.938 | S. cerevisiae deletion strains, locus YNL250W, strain rad50, hits give low values 0.986 | S. cerevisiae deletion strains, locus YNL271C, strain bni1, hits give low values 0.985 | S. cerevisiae deletion strains, locus YNL298W, strain CLA4, hits give low values 0.99 | S. cerevisiae deletion strains, locus YNL307C, strain MCK1, hits give low values 0.986 | S. cerevisiae deletion strains, locus YNL322C, strain KRE1 (second series), hits give low values 0.986 | S. cerevisiae deletion strains, locus YNL322C, strain KRE1, hits give low values 1 and 0.981 | S. cerevisiae deletion strains, locus YNR049C, strain mso1, hits give low values 0.975 | S. cerevisiae deletion strains, locus YNR052C, strain pop2, hits give low values 0.988 | S. cerevisiae deletion strains, locus YOL006C, strain TOP1, hits give low values 1.04 | S. cerevisiae deletion strains, locus YOL012C, strain htz1 0.92 | S. cerevisiae deletion strains, locus YOL147C, strain pex11, hits give low values 0.988 | S. cerevisiae deletion strains, locus YOR001W, strain rrp6, hits give low values 1.01 | S. cerevisiae deletion strains, locus YOR061W, strain CKA2, hits give low values 1.01 | S. cerevisiae deletion strains, locus YOR069W, strain VPS5, hits give low values 1.01 | S. cerevisiae deletion strains, locus YOR070C, strain gyp1, hits give low values 0.996 | S. cerevisiae deletion strains, locus YOR080W, strain dia2, hits give low values 0.996 | S. cerevisiae deletion strains, locus YOR083W, strain WHI5 (second series), hits give low values 0.979 | S. cerevisiae deletion strains, locus YOR083W, strain WHI5, hits give low values 1 | S. cerevisiae deletion strains, locus YOR106W, strain vam3, hits give low values 1.02 | S. cerevisiae deletion strains, locus YOR136W, strain idh2, hits give low values 0.996 | S. cerevisiae deletion strains, locus YOR144C, strain elg1, hits give low values 0.994 | S. cerevisiae deletion strains, locus YOR184W, strain ser1, hits give low values 0.991 | S. cerevisiae deletion strains, locus YOR231W, strain MKK1, hits give low values 1.02 | S. cerevisiae deletion strains, locus YOR265W, strain rbl2, hits give low values 0.985 | S. cerevisiae deletion strains, locus YOR270C, strain vph1, hits give low values 0.983 | S. cerevisiae deletion strains, locus YOR290C, strain snf2, hits give low values 0.946 | S. cerevisiae deletion strains, locus YOR316C, strain cot1, hits give low values 0.992 | S. cerevisiae deletion strains, locus YPL051W, strain arl3, hits give low values 0.997 | S. cerevisiae deletion strains, locus YPL055C, strain LGE1, hits give low values 1.03 | S. cerevisiae deletion strains, locus YPL078C, strain atp4, hits give low values 1.02 | S. cerevisiae deletion strains, locus YPL106C, strain sse1, hits give low values 0.929 | S. cerevisiae deletion strains, locus YPL240C, strain hsp82, hits give low values 0.991 | S. cerevisiae deletion strains, locus YPL241C, strain CIN2, hits give low values 0.993 | S. cerevisiae deletion strains, locus YPL256C, strain CLN2, hits give low values 1.04 | S. cerevisiae deletion strains, locus YPR119W, strain clb2, hits give low values 0.986 | S. cerevisiae deletion strains, locus YPR141C, strain kar3, hits give low values 0.989 | S. cerevisiae deletion strains, locus YPR163C, strain tif3, hits give low values 0.994 | S. cerevisiae deletion strains, locus YPR167C, strain met16, hits give low values 0.991 | S. cerevisiae deletion strains, strain wtn01, hits give low values 0.996 | S. cerevisiae strains, strain wild type, hits give low values 1.01
